# LDHA inh: blocks human lactate dehydrogenase A; P00338; purified LDHA, NADH/diaphorase-resazurin fluorescence; stronger effect = lower value; activity change, % (values are at about 110 or 230 µM); hit rate 0.15% among 480,000; in the data active means activity change below about -30%; inconclusive means mostly about -25% to -30%;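 further: plate controls were DMSO wells for no effect and wells without enzyme for full effect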
#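 Human LDH5 at 2 nM final in Tris HCl pH 7.4 with 0.06 mM NADH and 0.2 mM pyruvate, reacted 5 minutes at room temperature. Remaining NADH coupled via diaphorase/resazurin; resorufin fluorescence read at 0 and 20 minutes, normalized to enzyme-free and DMSO wells.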
# HEK293 tox: cytotoxicity counter-screen for GLP-1 receptor inverse agonists | hit rate 0.13% among 410,000 | AID 624418 | HEK293 cAMP-luciferase reporter cells, luminescence, 24 h | Potency, µM (titrated, usually from 38.3 µM), for inactives: at the highest dose activity change, negative = inhibition, hits mostly inhibitors;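 further: loss of luciferase light is scored as toxicity; potency means the concentration at half of the fitted maximal effect; on the % scale 0 is the no-effect control and ±100 the full control effect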
#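 Luminescence readout: signal drop marks cytotoxicity. Plated cells grew 12 h at 37 °C, 5% CO2, received 23 nL compound for 24 h, then got luciferase reagent, read after 12 min at RT.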
# ClpP mod: qHTS Assay for Activators of ClpP | AID 651965, 2013 | hit rate 1.9% among 340,000 | purified B. subtilis ClpP, FRET peptide cleavage, 20 min | Potency, µM (highest dose often 57.5 µM), inactives show at the highest dose activity change, negative = active; active means well fitted falling curve with a large enough effect; inconclusive means small, poorly fitted or top-dose-only effect; inactive means no such curve, though single readings can be large or run the other way; further: potency means the concentration at half of the fitted maximal effect; the source files actives as falling curves though it sought activators and does not explain the sign; nearly all actives have a fitted effect of over 65% in size
#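 FRET quenching reversal measured ClpP activation: 10 microg/mL B. subtilis ClpP at pH 8 with the FRET-FV decapeptide, read at 430 nm after 320 nm excitation. The 20-min minus 0-min signal was scaled between DMSO/no-enzyme wells and ADEP (5.8 microM final).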
# GLP-1R inv ag: acts as inverse agonist at human GLP-1 receptor; HEK293 GLP-1R CRE-luciferase, luminescence, 24 h; GLP-1R form is constitutively active; Potency, µM (highest dose often 38.3 µM), for inactives: at the highest dose activity change, negative = inhibition, actives largely listed as inhibitors; hit rate 1.6% among 410,000; further: potency means the concentration at half of the fitted maximal effect; on the % scale 0 is the no-effect control and ±100 the full control effect; nearly all actives have a fitted effect of over 55% in size
#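 Assay principle: reduced luminescence from a cAMP-responsive reporter in HEK293 cells co-expressing a constitutively active GLP-1R. Conditions: 24 hr compound incubation, 37 deg C, 5% CO2.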
# GLP-1R agonist: agonists of human GLP-1 receptor | P43220 | HEK293 GLP-1R CRE-luciferase, luminescence, 4-6 h; cells express a hypersensitive GLP-1R form | Potency, µM (top dose mostly 45.6 µM), inactives show at the top dose activation, actives largely listed as activators | hit rate 0.007% among 380,000; further: potency means the concentration at half of the fitted maximal effect; % of control where 0% means no effect
# p53 reactivation: restores transcriptional activity of mutant p53; H1299 p53-A138V BP100-luciferase reporter, luminescence, 24 h; Potency, µM (series often up to 92.2 µM), for the others: at the highest dose activity change, positive = activation, usual class: activators; hit rate 0.063% among 320,000; AID 504706; further: potency means the concentration at half of the fitted maximal effect; % of control where 0% means no effect; nearly all actives have a fitted effect of over 45% in size
#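 p53-null H1299 cells stably carrying temperature-sensitive p53-A138V and a BP100-luciferase reporter were pinned with compounds (4-point, 1:5 series) and held 24 hrs at 37 deg C. Luminescence was read 10 min after detection reagent.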
# Starred values were filed as active, the others as inactive; i = inactive; ? = inconclusive; nt = no result given; ! = not confirmed by another sample. In the library only some 2.9% were active in any assay of this set; here they are far more common. Unless noted, the call rests on the fitted dose curve; in most records, active means well fitted curve in the direction sought with a large enough effect; inconclusive means small, poorly fitted or top-dose-only effect, or another doubt; inactive means no such curve, though single readings can be large; an effect the other way counts as inactive or inconclusive.
SMILES,LDHA inh,HEK293 tox,ClpP mod,GLP-1R inv ag,GLP-1R agonist,p53 reactivation
OCC1(Cc2ccccc2Cl)CCN(C/C=C/c2ccccc2)CC1,-7,-22%,-2%,10µM*,6%,-3%
CCN(CC)c1ccc(/C=N\NC(N)=O)cc1,2,-6%,25µM*,45%,8%,-6%
O=[N+]([O-])c1ccc(/C=N/n2cn[nH]c2=S)cc1,-8,3%,nt,10%,3%,5%
CNC(=S)NNC(=O)c1ccc(NNC(=S)NC)cc1,7,nt,nt,nt,nt,nt
CCC1(C)Cc2c(sc3c2c(=O)n(C)c2nnc(SCC(=O)c4ccccc4)n32)CO1 (centres undefined),-7,1%,1%,0%,-11%,nt
COc1ccc(NC(=O)c2c(C)oc3ccc(O)c(CN4CCC(C)CC4)c23)cc1Cl,0,-8%,-1%,?,nt,nt
COc1cc(/C=C/C(=O)NCc2ccccn2)cc(OC)c1OC,-7,-13%,25µM*,24%,1%,0%
C=CCOC(=O)Nc1c(C(=O)OC)[nH]c2ccccc12,-2,-4%,-7%,?,1%,6%
O=C(CSc1nccc(=O)[nH]1)N1c2ccccc2CCc2ccccc21,-5,-14%,0%,15%,0%,1%
Cc1ccc(S(=O)(=O)N2CCOCC2)cc1NC(=O)CNCc1cccnc1,-40*,1%,-1%,0%,-6%,1%
COc1cc(S(=O)(=O)Nc2ccc(C)cc2)ccc1NC(=O)c1ccncc1,-5,-15%,0%,0%,-1%,-16%
CC(C)Cn1cc(C(=O)NCC2CCCO2)c2c3ccccc3n(C)c2c1=O (centres undefined),25,5%,16µM*,3%,18%,-4%
Cc1ccc(C(C#N)c2ccc(C(=O)c3ccc(F)cc3)cc2)cc1 (centres undefined),0,13%,1%,11µM*,-3%,7%
CCOC(=O)N1CCc2c(sc3c2c(=O)n(Cc2ccccc2)c(=O)n3Cc2cccc(C)c2)C1,-2,3%,-1%,10µM*!,8%,-4%
Cc1ncoc1C(=O)N1CCc2c([nH]c3ccccc23)C1C1CCCCC1 (centres undefined),1,67%,nt,10µM*,-10%,15%
CCOC(=O)C(=O)Nc1ccccc1C(=O)Nc1ccc(OC)cc1,-18,-2%,?,0%,3%,0%
COc1ccccc1-c1sc2ccccc2c1-c1ccc(OCCN2CCOCC2)cc1,-1,-4%,-24%,?,10%,-5%
COc1cc(/C=N/OCC(=O)Nc2cc(C)on2)ccc1OCc1ccccc1,-6,-2%,-3%,-16%,12%,?
COCCN(C(=O)Cc1cccs1)C(C(=O)NCc1ccc(OC)cc1)c1ccc(C(C)C)cc1 (centres undefined),5,-27%,0%,?,-5%,11%
Cc1cccc(CCNC(=O)CCc2c(C)nc3c(c(C)nn3-c3ccccc3)c2C)c1,1,5%,32µM*,10%,nt,nt
Nc1ccc(-c2cc3ccccc3c(=O)o2)cc1,-1,1%,-4%,9%,12%,-13%
CC1=C(C(=O)N2CCN(c3cc(C)ccc3C)CC2)C2(CCCCC2)OC1=O,-10,-2%,0%,4%,8%,-4%
CCN(CC(=O)Nc1ccccc1C(F)(F)F)C(=O)c1ccccc1OCc1ccc(F)cc1,-3,-2%,-1%,10µM*,-1%,nt
O=C(O)c1ccc(N/N=C/c2ccc(OC(=O)c3ccccc3Cl)cc2)cc1,-16,1%,-1%,7.1µM*,0%,1%
Cn1cc(CNCc2ccccc2OCC(O)CN2CCc3ccccc3C2)cn1 (centres undefined),3,?,nt,8.9µM*,-2%,-1%
SMILES,LDHA inh,HEK293 tox,ClpP mod,GLP-1R inv ag,GLP-1R agonist,p53 reactivation
O=C(/C=C/c1ccco1)NC(=S)Nc1ccccc1,-3,-5%,1%,?,13%,12%
Cn1c(-c2c(N)n(CCc3ccccc3)c3nc4ccccc4nc23)nc2ccccc21,8,428%,-1%,?,-6%,11%
COc1cccc(NC(=O)Cn2c(=O)n(Cc3ccco3)c(=O)c3cc(OC)c(OC)cc32)c1,-7,-10%,28µM*,5%,2%,nt
OCCN(CCO)CC(O)COc1ccc(C23CC4CC(CC(C4)C2)C3)cc1 (centres undefined),2,?,1%,2.8µM*,?,8%
CC(C)(C)OC(=O)N(Cc1ccccc1)Cc1ccccc1OCc1cccc(NC(=O)C2CC2)c1,0,-2%,-1%,10µM*,3%,nt
Cc1ccc(CN(CC(=O)NCc2ccccn2)S(=O)(=O)c2ccccc2)cc1,-2,-1%,-4%,-27%,6%,-5%
CCNc1ccc(S(=O)(=O)N(C)C)cc1[N+](=O)[O-],-37*,10%,-3%,32%,-1%,4%
NC(=S)N=Nc1c(O)n(Cc2ccc(Br)cc2)c2ccccc12,14,2.5µM*,-18%,2.5µM*,9%,-1%
Cc1ccc2cc3c(N)c(C(=O)Nc4c(C)[nH]c(=O)[nH]c4=O)sc3nc2c1,-6,13%,16µM*,17%,-1%,4%
N#CCCN/N=C(\Cc1nc2ccccc2[nH]1)c1ccccc1,-2,3%,-15%,0%,6%,10%
CCCCNC(=O)COC(=O)c1c2c(nc3ccccc13)/C(=C\c1cccs1)CC2,6,i,nt,6.3µM*,13%,nt
COc1ccc(-n2nc3c(N4CCC(C(=O)NCC(C)c5ccccc5)CC4)nnc(C)c3c2C)cc1 (centres undefined),-12,?,3%,10µM*,21%,23%
C=CCc1cc(C=O)cc(OCC)c1OCc1ccc(Cl)cc1,-2,-6%,-3%,?,-4%,0%
CC1CCCCN1CC(=O)Nc1ccc2c(c1)OC(F)(F)O2 (centres undefined),-6,-2%,nt,?,20%,3%
C=CCNC(=S)NN(c1ccccc1)c1ccccc1,-8,?,nt,12%,7%,-1%
CN1CCc2c(sc3c2C(=O)NC(c2cn(Cc4ccccc4)c4ccccc24)N3)C1 (centres undefined),3,163%,16µM*,4µM*,-3%,-11%
O=C(O)CSc1nc2ccc(Br)cc2[nH]1,-11,-6%,nt,0%,-1%,nt

# Screening data as filed in PubChem BioAssay.
